Screen size: about 410,000 compounds; about 6,400 (1.6%) were called active. Where a call stands in place of a potency, no number is given. About 20% were inconclusive and are not listed. This is one part of a sample in which actives are shown more often than they occur. Unmarked numbers belong to inactive results. Calls come from the whole dose curve; as a rule, active = well fitted inhibition curve with a large enough effect; inconclusive = small, poorly fitted or top-dose-only effect; inactive = no such curve, though single readings can be large or run the other way.

For 101 molecules, Potency and activity change, negative = inhibition results are on record in PubChem BioAssay AID624417 (National Center for Advancing Translational Sciences (NCATS), 2012).
Potency is the fitted concentration of half-maximal effect.

The target of this assay is Glucagon-like peptide 1 receptor (Homo sapiens) (UniProt P43220). In words: qHTS of GLP-1 Receptor Inverse Agonists (Inhibition Mode). Note: nearly all actives have a fitted effect of over 55% in size. To be noted: HEK293 GLP-1R CRE-luciferase, luminescence, 24 h, GLP-1R form is constitutively active; series mostly up to 38.3 µM. The essentials: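 qHTS in 1536-well format: reporter HEK293 cells expressing constitutive GLP-1R activity in DMEM + 10% Nu serum, 24 hr with compounds at 37 deg C, luminescence read after 12 min with detection reagent.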
Glucagon-like peptide 1 receptor (Homo sapiens), sequence (P43220 whole entry, looked up): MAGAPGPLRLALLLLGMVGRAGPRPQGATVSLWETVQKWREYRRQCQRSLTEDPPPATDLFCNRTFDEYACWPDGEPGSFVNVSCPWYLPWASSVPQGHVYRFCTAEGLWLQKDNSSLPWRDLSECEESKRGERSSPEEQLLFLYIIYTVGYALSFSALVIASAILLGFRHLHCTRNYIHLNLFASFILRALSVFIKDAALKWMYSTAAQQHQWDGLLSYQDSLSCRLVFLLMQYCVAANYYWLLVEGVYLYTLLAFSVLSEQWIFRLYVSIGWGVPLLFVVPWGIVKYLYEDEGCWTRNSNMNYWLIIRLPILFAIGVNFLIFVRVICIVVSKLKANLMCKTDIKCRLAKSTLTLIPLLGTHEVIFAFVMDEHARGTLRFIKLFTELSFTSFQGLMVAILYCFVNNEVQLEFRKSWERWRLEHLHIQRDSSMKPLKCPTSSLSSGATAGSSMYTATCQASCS
On the technique in general: qHTS replaces the single test concentration by a dilution series.
For the molecule `O=C(NCc1ccccc1)C1c2ccccc2OCC(=O)N1C1CC1` (stereo unspecified), the Potency result is “inactive”.

Turning to `CCOC(=O)C1(CCOc2ccccc2)CCN(C(=O)c2cncs2)CC1`, the Potency entry is “inactive”.

As for `N#C/C(=C\c1ccc(-c2cccc([N+](=O)[O-])c2)o1)C(=O)NCCN1CCOCC1`, the activity change, negative = inhibition was 31.2% [at 7.66 µM].

With `C[C@H](NC(=O)OC(C)(C)C)c1nnc(SCC(=O)Nc2ccc(Br)cc2)o1`, the Potency result is “inactive”.

As for `CCc1nc2c(OCC(N)=O)cccn2c1N(C)C(=O)c1ccc(OC)cc1`, the Potency entry is “inactive”.

Consider `CCSc1ncc(Cl)c(C(=O)Nc2c(C(=O)c3ccccc3)oc3ccccc23)n1`, for which the Potency entry is “inactive”.

On to `Nc1ncnc2c1ncn2[C@@H]1O[C@H](C(=O)NS(=O)(=O)c2c(Cl)nc3sccn23)[C@@H](O)[C@H]1O`, for which the Potency entry was “inactive”.

Turning to `Cc1ccc2sc(N(CCN(C)C)C(=O)/C=C/c3cccs3)nc2c1C`, the Potency result was “inactive”.

On to `Cc1ccc2nc(N(CCN(C)C)C(=O)C3=COCCO3)sc2c1`, for which the Potency result was “inactive”.

For `CCCNC(=O)C1(C)CCN(C(=O)c2ccc(F)cc2Cl)C1` (stereo unspecified), the Potency result is “inactive”.

As to `CCOC1=C2[C@H]([C@H]3C(=O)N(c4ccccc4)C(=O)[C@H]3C1)[C@@H](c1ccccc1)N(S(=O)(=O)c1ccc(C)cc1)[C@H]2c1ccccc1`, the Potency entry was “inactive”.

For the molecule `CCOC(=O)/C(=N\Nc1ccccc1Cl)N(C)C1CCS(=O)(=O)C1` (stereo unspecified), the Potency result was “inactive”.

Turning to `COC(=O)[C@H]1[C@H]2C[C@H]3c4[nH]c5ccccc5c4CCN3C[C@@H]2CC[C@@H]1O`, the Potency result was “inactive”.

As for `CCc1nc2c(OCCOc3ccccc3)cccn2c1N(C)C(=O)c1ccc(OC)cc1`, the Potency entry was “inactive”.

As for `CCCOc1cccc(C(=O)NCCCNC(=O)c2cccnc2)c1`, the Potency entry was “inactive”.

For the molecule `CC1(C(=O)Nc2ccccc2Br)CCN1C(=O)CC1CC1` (stereo unspecified), the Potency result was “inactive”.

For the molecule `COc1ccc(NC(=O)C2COc3ccccc3O2)cc1` (stereo unspecified), the Potency entry was “inactive”.

As to `COc1ccc(CN2CCn3ncc(C(=O)Nc4ccc(Cl)cc4Cl)c3C2=O)cc1`, the Potency entry was “inactive”.

On to `CC(C)c1ccccc1OCC(O)CN(CC(O)COc1cccc2ccccc12)C(C)C` (stereo unspecified), for which the Potency was 8.91 µM (active).

In the case of `COc1ccc(NC(=O)CCNC(=O)Cn2cnc3sc4c(c3c2=O)CCCC4)cc1OC`, the Potency result is “inactive”.

Consider `COc1ccccc1Nc1c2c(nc3ccc(NC(=O)/C=C/c4cc(OC)c(OC)c(OC)c4)cc13)CCCC2`, for which the Potency is 3.55 µM (active).

Turning to `COc1ccc(NC(=O)CN(C)C(=O)c2cc(C)oc2C)cc1`, the Potency entry is “inactive”.

Regarding `CN1c2ccc(C=O)c3c(C=O)ccc(c23)N(C)C1(C)C`, the Potency is 12.6 µM (active).

With `Cc1ccn2c(-c3csc(Nc4ccc(C(=O)O)cc4)n3)c(C)nc2c1`, the Potency entry is “inactive”.

On to `COC(=O)CN(c1nc(C)c(Cl)c(OC)n1)S(=O)(=O)c1ccc(C)cc1`, for which the Potency is 10 µM (active).

For the molecule `Cc1ccccc1NC(=O)CSc1nc2ccc(Nc3nc(N4CCOCC4)nc(N4CCOCC4)n3)cc2s1`, the Potency entry is “inactive”.

In the case of `O=C(NN=Cc1ccccc1O)NN=Cc1ccccc1O`, the Potency result is “inactive”.

Regarding `CC1=C(C)CC(C(=O)NNC(=O)c2ccccc2O)C(C(=O)O)C1` (stereo unspecified), the Potency entry is “inactive”.

On to `CCc1c(C)nc2c(-c3ccccc3)c(C)nn2c1Nc1ccc(NC(C)=O)cc1`, for which the Potency is 10 µM (active).

For the molecule `Cc1ccc(NC(=O)c2cccc(S(=O)(=O)N3CCCc4ccccc43)c2)nc1`, the Potency was 7.94 µM (active).

Consider `CC1Oc2ccccc2N(Cc2cccnc2)C1=O` (stereo unspecified), for which the Potency entry was “inactive”.

In the case of `O=C(NCc1ccccc1Cl)c1csc([C@@H]2O[C@H](CO)[C@@H](O)[C@H]2O)n1`, the Potency entry is “inactive”.

With `Cc1ccc(C(=O)NC(=S)NCCN2CCOCC2)cc1`, the Potency result is “inactive”.

On to `CCCN(CC(=O)Nc1ccccc1C)C(=O)c1cc(=O)[nH]c2ccccc12`, for which the Potency result is “inactive”.

`COc1cccc(C(NC(C)=O)c2nc(-c3ccccc3OC)cs2)c1` (stereo unspecified): the Potency entry was “inactive”.

Take `CC(C)N1C(=O)c2ccccc2NC(=O)C1C(=O)NCc1cccs1` (stereo unspecified): the Potency result is “inactive”.

Turning to `CCCCc1ccc(S(=O)(=O)NC(=O)C2(C)CCN2C(=O)c2ccccc2)cc1` (stereo unspecified), the Potency result is “inactive”.

`O=C(NNc1cc(Cl)cc(Cl)c1)c1c(F)cccc1Cl`: the Potency was 10 µM (active).

Consider `CN(C)S(=O)(=O)N1CCC(Oc2cccc(C(=O)NCCCC3CCCC3)c2)CC1`, for which the Potency was 10 µM (active).

Consider `O=C(Nc1cccc2cccnc12)c1ccc2sc([C@H]3C[C@H](O)[C@@H](CO)O3)nc2c1`, for which the Potency result is “inactive”.

As to `O=C(CSc1ccccc1)Nc1cc(Cl)ccc1Oc1ccccc1`, the Potency was 11.2 µM (active).

Consider `CC1=C(C(=O)Nc2cccc(C(=O)NCC(C)c3ccccc3)c2)SCCO1` (stereo unspecified), for which the Potency result was “inactive”.

Take `CCCN(CC(=O)Nc1ccccc1C)C(=O)c1ccc(OCC(=O)N2CCOCC2)c(OCC)c1`: the Potency entry is “inactive”.

`CC1(C(=O)Nc2cccc(Oc3ccccc3)c2)CCN1Cc1ccccc1Cl` (stereo unspecified): the Potency is 10 µM (active).

Turning to `OCCc1ccc(NCCc2ccco2)cc1`, the Potency result is “inactive”.

Regarding `COc1ccc(-c2nc3ccccc3n2CCC(C)C)cc1OC`, the Potency was 8.91 µM (active).

Regarding `Cc1ccccc1Cn1c(C)c(C(=O)NCc2cccc(C(F)(F)F)c2)sc1=O`, the Potency result was “inactive”.

Consider `O=C1[C@H]2[C@@H](c3ccc(C(F)(F)F)cc3)N[C@]3(CCCN(Cc4ccc(Cl)cc4)C3=O)[C@H]2C(=O)N1Cc1ccccc1`, for which the Potency was 4.47 µM (active).

For `O=C(NC1(C(F)(F)F)NC(=O)N(C2CCCCC2)C1=O)c1ccco1` (stereo unspecified), the Potency result is “inactive”.

As for `CCOC(=O)N1CCN(C(=O)COc2ccc(Cl)cc2C)CC1`, the Potency result is “inactive”.

Turning to `O=C(Nc1ccccc1)Oc1cccc2cccnc12`, the Potency was 3.98 µM (active).

With `O=C1NC[C@H](CCCCN2C[C@H](Cc3ccccc3)N(Cc3ccccc3)C(=O)C2=O)N(CCc2ccc(O)cc2)C1=O`, the Potency entry is “inactive”.

Take `COc1ccc(C(O)C(O)(C(=O)OC(C)C)c2ccc(C)cc2)cc1` (stereo unspecified): the Potency result is “inactive”.

In the case of `c1cc(-c2ccc3[nH]ccc3c2)n2ccnc2c1`, the Potency result was “inactive”.

Regarding `Cc1nnsc1C(=O)NCc1c(F)cccc1Cl`, the Potency result is “inactive”.

Turning to `Cn1c(=O)c2c(nc(SCC(=O)Nc3ccccc3N3CCCCC3)n2C)n(C)c1=O`, the Potency entry is “inactive”.

Turning to `COCCNC(=O)C1C(=O)Nc2ccccc2C(=O)N1c1ccc2c(c1)OCCO2` (stereo unspecified), the Potency entry is “inactive”.

Take `COc1ccc(C(=O)C(OP(=O)(OC)OC)c2ccccc2OC)cc1` (stereo unspecified): the Potency entry was “inactive”.

For `O=S1(=O)CCN(Cc2ccccc2)CC1`, the Potency entry is “inactive”.

Turning to `COc1ccc(OC)c(C(O)c2ncc(-c3cccc(C(F)(F)F)c3)[nH]2)c1` (stereo unspecified), the Potency entry is “inactive”.

For `CSCCC(C(=O)NC(C)(C)C)n1c(-c2ccccc2)nc2ccccc21` (stereo unspecified), the Potency entry is “inactive”.

For `Cc1ccc(CN(N=Nc2nonc2N)c2nonc2N)c(C)c1`, the Potency was 2.82 µM (active).

Consider `COC(=O)Nc1nc2ccc(Sc3ccccc3)cc2[nH]1`, for which the Potency is 1.12 µM (active).

For `CC1(C)OC(=O)C2=C(C[C@@H](C3CC3)O[C@H]2c2ccc(Cl)cc2)O1`, the Potency result was “inactive”.

In the case of `COC(=O)c1ccc2nc(-c3ccc(Cl)cc3)c(Cc3cccc(F)c3)n2c1`, the Potency result was “inactive”.

For the molecule `CC(C)C1CCN(C(=O)C2CCC(=O)N(C3CCCCCC3)C2)CC1` (stereo unspecified), the Potency entry is “inactive”.

With `COc1ccc(S(=O)(=O)NC(C)C)cc1C(=O)NC1CCCCC1`, the Potency result was “inactive”.

With `C[C@H](CO)N1C[C@H](C)[C@@H](CN(C)C(=O)C2CCCCC2)OCc2cnnn2CCCC1=O`, the Potency entry is “inactive”.

In the case of `COc1ccccc1-n1c(SCC(=O)Nc2ccc(Cl)cc2)nc(O)c(Cc2ccccc2)c1=O`, the Potency result is “inactive”.

Turning to `Oc1ccc(Br)cc1/C=N/Nc1ccccn1`, the Potency was 2.82 µM (active).

Consider `Cc1ccc(C)c(OCC(=O)N2CCN(C(=O)c3ccco3)CC2)c1`, for which the Potency result is “inactive”.

With `CC1(C(=O)NS(=O)(=O)Cc2cccc(Cl)c2)CCN1C(=O)Cc1ccc(Cl)cc1Cl` (stereo unspecified), the Potency entry is “inactive”.

Consider `CCCCN(Cc1ccccc1)C(=O)C1CCN(Cc2sccc2C)CC1`, for which the Potency was 7.08 µM (active).

With `O=S(=O)(Cc1ccc(Cl)cc1Cl)c1ccc(Cl)cc1`, the Potency was 12.6 µM (active).

Turning to `CCCCN1CC(N2CCN(Cc3cccc(C)c3)CC2)CS1(=O)=O` (stereo unspecified), the Potency entry was “inactive”.

Take `O=C(N=C1SC2CS(=O)(=O)CC2N1Cc1ccccc1)c1ccccc1` (stereo unspecified): the Potency entry is “inactive”.

In the case of `Cc1cccc(NS(=O)(=O)c2ccc(C)c(C(N)=O)c2)c1`, the Potency result is “inactive”.

In the case of `CC(C)(C)NC(=O)Cn1nnc(-c2ccccc2Cl)n1`, the Potency result was “inactive”.

For the molecule `COc1cc(SC)ccc1C(=O)NCCOc1ccccc1Cl`, the Potency entry was “inactive”.

Turning to `CC(C)(C)OC(=O)N[C@H](C(=O)OC(C)(C)C)c1ccc(Br)cc1`, the Potency is 10 µM (active).

As to `O=C(Nc1ccc(Cl)cc1)c1csc([C@@H]2O[C@H](CO)[C@H](O)[C@H](O)[C@H]2O)n1`, the Potency entry is “inactive”.

Regarding `CCCc1c(C(=O)O)cnn1-c1ccc(Cl)cc1`, the Potency result is “inactive”.

For the molecule `Cc1cc2ncn(CCCCOc3ccccc3)c2cc1C`, the Potency is 10 µM (active).

As for `Cc1cccc(CN2CCN(C3CN(Cc4cn(Cc5ccccc5F)nn4)S(=O)(=O)C3)CC2)c1` (stereo unspecified), the Potency entry is “inactive”.

Consider `O=C(NCc1ccccc1)C(c1ccc(F)cc1)N1CCN(C(=O)C2CCCO2)CC1` (stereo unspecified), for which the Potency result is “inactive”.

Consider `O=C(CC[C@H]1O[C@@H](n2ccc(=O)[nH]c2=O)[C@H](O)[C@@H]1O)N[C@H](Cc1ccccc1)C(=O)NCCCN1CCCC1=O`, for which the Potency result is “inactive”.

For the molecule `COCCCN1C(=O)C(CC(=O)NCc2cccs2)CC(C(=O)N2CCOCC2)=C1C` (stereo unspecified), the Potency result is “inactive”.

Consider `Cc1nnc(SC(C)C(=O)c2c[nH]c3ccccc23)n1C1CC1` (stereo unspecified), for which the Potency result was “inactive”.

Turning to `Cc1ccc(C(=O)Nc2c(-c3ccccc3)[nH][nH]c2=O)cc1`, the Potency entry is “inactive”.

For the molecule `COc1ccc(CNC(=O)c2ccc(-c3cccnc3)c3ccoc23)cc1OC`, the Potency entry was “inactive”.

Turning to `CCOc1ccc(NS(=O)(=O)c2ccc(C(=O)NCC3CCCO3)cc2)cc1` (stereo unspecified), the Potency result is “inactive”.

On to `COCOCCn1cc(CN2CCS(=O)(=O)N(Cc3ccc(-c4cccc(N(C)C)c4)cc3)C(CC(C)C)C2=O)nn1` (stereo unspecified), for which the Potency entry is “inactive”.

Turning to `Cc1ccc(Cl)cc1NC(=O)COC(=O)CC(C)(C)C`, the Potency entry was “inactive”.

`CC1Cc2[nH][nH]c(=O)c2C(C2CC2)O1` (stereo unspecified): the Potency entry was “inactive”.

Take `CCCCc1ccc(S(=O)(=O)NC(=O)C2(C)CCN2C(=O)c2c(C)noc2C)cc1` (stereo unspecified): the Potency entry was “inactive”.

Regarding `CCOc1ccc(CNC(=O)C2CCN(c3nnc(-n4cccc4CNc4ccc(C)cc4)s3)CC2)cc1OC`, the Potency entry is “inactive”.

`Cc1ccc(NC(=O)CN2C(=O)C(c3ccc(F)cc3)=NC23CCCCCC3)c(C)c1`: the Potency entry was “inactive”.

As to `COCCNc1ncnc2c1ncn2[C@H]1CN(CCN2CCOCC2)C[C@@H](CO)O1`, the Potency entry is “inactive”.

With `C[C@H]1CN([C@@H](C)CO)C(=O)CCCn2cc(nn2)CO[C@@H]1CN(C)S(=O)(=O)c1cccs1`, the Potency entry is “inactive”.

As for `O=C1NC[C@H](CCCCN2C[C@H](Cc3ccc(O)cc3)N(CC3CCCCC3)C(=O)C2=O)N(CCc2ccccc2)C1=O`, the Potency result was “inactive”.

In the case of `Cc1ccc(C(=O)NNC(=O)CSc2nnc3ccccn23)cc1`, the Potency entry was “inactive”.
